D3 ag = qHTS of D3 Dopamine Receptor Agonist: qHTS | D(3) dopamine receptor (Homo sapiens), P35462 | D3R DiscoveRx beta-arrestin cells, luminescence, 90 min | max activation, % | 410,000 tested, 0.58% active | AID 652048, 2013; in the data active = max activation above about 30%
Target sequence (P35462 whole entry, looked up): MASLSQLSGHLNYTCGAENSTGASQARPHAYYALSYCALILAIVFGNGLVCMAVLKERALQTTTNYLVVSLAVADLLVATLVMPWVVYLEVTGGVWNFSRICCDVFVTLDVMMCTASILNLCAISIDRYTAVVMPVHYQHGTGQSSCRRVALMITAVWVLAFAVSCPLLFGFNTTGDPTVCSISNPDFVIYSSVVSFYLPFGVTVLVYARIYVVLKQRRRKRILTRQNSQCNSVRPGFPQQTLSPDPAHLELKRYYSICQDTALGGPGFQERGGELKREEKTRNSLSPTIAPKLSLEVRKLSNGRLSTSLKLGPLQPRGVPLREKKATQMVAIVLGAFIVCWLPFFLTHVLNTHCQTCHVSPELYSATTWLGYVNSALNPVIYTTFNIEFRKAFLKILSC
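Cells at 1500/well, incubated overnight, then treated with pinned compounds (dopamine as control) for 90 min at 37 degrees C. DiscoveRx reagent added for 30 - 60 minutes at room temperature; luminescence read.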
D1 antag = Antagonist of Human D 1 Dopamine Receptor: qHTS; D(1A) dopamine receptor (Homo sapiens), P21728; HEK293 TREx D1 cells, calcium flux, dopamine EC80; active compounds read low; activity change, negative = inhibition, % at 10 µM; 360,000 tested, 3.2% active; AID 504652, 2011; in the data active = activity change below about -30%
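Compound effects on dopamine-evoked calcium signalling were measured in tetracycline-induced HEK293 Trex D1 cells. Dopamine at EC80 followed a 180 s compound pre-read, and fluorescence was tracked kinetically for 180 s more.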
D3 antag = qHTS of D3 Dopamine Receptor Antagonist: qHTS; max response, negative = inhibition, %; D3R cells, DiscoveRx beta-arrestin luminescence, antagonist mode; active compounds read low; D(3) dopamine receptor (Homo sapiens), P35462; 360,000 tested, 2.5% active; AID 652054, 2013; in the data active = max response below about -50%; inconclusive = no clear call, values can overlap the other calls
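Cells expressing the human receptor were seeded at 1500 cells/well, incubated overnight at 37 degrees C in 5% CO2, then exposed to library compounds with dopamine controls for 90 minutes at 37 degrees C before luminescent detection.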
D1 PAM = Potentiators of Human D1 Dopamine Receptor: qHTS; D(1A) dopamine receptor (Homo sapiens), P21728; HEK293 TREx D1 cells, calcium flux, dopamine EC20 potentiation; potentiation, % at 10 µM; 360,000 tested, 0.036% active; in the data active = potentiation above about 30%
D1 agonist = Allosteric Agonists of the Human D1 Dopamine Receptor: qHTS; D(1A) dopamine receptor (Homo sapiens), P21728; HEK293 T-REx D1 cells, calcium flux, agonist mode; activation, % at 2 µM; 360,000 tested, 1% active; in the data active = activation above about 30%
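Tetracycline-induced HEK293 TREx D1 cells, force-coupled to calcium signalling, were dye-loaded with a no-wash calcium kit. Compound was pin-added after a 10 s baseline. Fluorescence was read kinetically at 1 cycle/s for 180 s, with calcium rises flagged as agonism.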
Of the large screens only hits and unclear results are named; the others gave an inactive call. In the library only some 6% were active in any assay of this set; here they are far more common.

COc1cc2oc(=O)c(CC(=O)N3C[C@H]4C[C@@H](C3)c3cccc(=O)n3C4)c(C)c2cc1Cl	none (no result: D1 antag, D1 PAM, D1 agonist)
CCCCC[C@@H](O)C1C(=O)OC(C)[C@H](O)/C=C/C=C/C=C/C=C/C=C(\C)C(O)C(O)C(O)C[C@H](O)C[C@H](O)C[C@H](O)C[C@H](O)C[C@@H]1O (stereo partly drawn)	none (no result: D1 antag, D3 antag, D1 PAM, D1 agonist)
CCOC(=O)c1ncn2c1CN(C)C(=O)c1c(I)cccc1-2	none (no result: D1 antag, D3 antag, D1 PAM, D1 agonist)
CC(N)Cc1cn(Cc2ccccc2)c2ccccc12 (stereo not drawn)	D1 agonist 46.9
CCOC(=O)c1cc2ccccc2n1C1CCN(Cc2ccccc2)CC1	D3 antag -115.7 (no result: D1 antag, D1 PAM, D1 agonist)
O=C(Nc1ccc2c(c1)OCO2)c1cccn(Cc2ccccc2)c1=O	none (no result: D1 antag, D3 antag)
O=P(Nc1ccccc1)(Oc1ccccc1)Oc1ccccc1	none
CCCSc1cc(OC)c(CCN)cc1OC	none (no result: D1 antag, D3 antag, D1 PAM, D1 agonist)
COc1ccc2c(C(=O)c3ccc(Cl)cc3)c(C)n(CC(=O)O)c2c1	none (no result: D1 antag, D3 antag, D1 PAM, D1 agonist)
CCN1/C(=C/C=C/C2=[N+](CC)c3ccccc3C2(C)C)C(C)(C)c2ccccc21	D3 antag -71.6 (no result: D1 antag, D1 PAM, D1 agonist)
Cc1ccccc1-n1c(O)c(/C=N/Nc2nc3c(c(=O)n(C)c(=O)n3C)n2C)c(=O)[nH]c1=S	D1 antag -59.5
CCN(CC)S(=O)(=O)c1ccc(C)c(NCC(=O)Nc2ccc(C#N)c(Cl)c2)c1	D1 antag -37.4
Cc1cccc(C)c1OC(=O)Cc1ccccc1	D1 PAM 33.0
CCCCCSc1cc(OC)c(CCN)cc1OC	D1 agonist 30.9
COC(=O)C1=C(c2ccc(F)cc2OCc2ccccc2)C[C@@H]2CC[C@H]1N2C(=O)NC1Cc2ccccc2C1	D1 antag -31.3
C#CCOC(C(=O)OCCN(C)C)(c1ccccc1)c1ccccc1	none (no result: D1 antag, D3 antag, D1 PAM, D1 agonist)
C=CCN1C(=O)NC(=O)/C(=C/C=C/c2ccccc2)C1=O	D1 antag -34.1
COC(=O)C1=C(c2cccc(OCc3ccccc3)c2)C[C@@H]2CC[C@H]1N2C(=O)NCc1ccc(Cl)cc1	D3 antag -51.8
Cc1cc(C)cc(C(=O)OC2C[C@H]3CC[C@@H](C2)N3C)c1 (stereo partly drawn)	none (no result: D1 antag, D3 antag, D1 PAM, D1 agonist)
Cc1cccc(-n2c(O)c(/C=N/Nc3nc4c(c(=O)n(C)c(=O)n4C)n3C)c(=O)[nH]c2=S)c1	none
Cc1ccc(OCC(=O)Nc2ccc(Cl)cc2C(=O)c2ccccc2)cc1C	none (no result: D3 antag)
Cc1cccc(-n2nc(C)c3c2NC(=O)CSC3c2ccccc2Cl)c1 (stereo not drawn)	none (no result: D3 antag)
CC(=O)c1cn(Cc2ccc(F)cc2)c2ccccc12	D3 antag inconclusive
CC(C)OC(=O)Cc1ccccc1	none (no result: D1 antag)
COC(=O)C1=C(c2cccc(OCc3ccccc3)c2)C[C@@H]2CC[C@H]1N2C(=O)NCc1ccccc1OC	D3 antag -51.6
CN(C)CCO	none (no result: D1 antag, D3 antag, D1 PAM, D1 agonist)
O=C1CC(=O)N(c2cccc(Cl)c2)C(=O)N1	none
C=CCC1(C(C)CCC)C(=O)N=C(S)NC1=O (stereo not drawn)	none (no result: D1 antag, D3 antag, D1 PAM, D1 agonist)
O=P(CCl)(Nc1ccccc1)C(Cl)(Cl)Cl (stereo not drawn)	D1 antag -40.9
CC(=O)N1CCN(CC(=O)Nc2ccc(C#N)c(Cl)c2)CC1	none
CCCCCCCSc1cc(OC)c(CCN(C)C)cc1OC	D3 antag -65.7, D1 agonist 200.7
Cc1cccc(-c2nn3c(=O)cc(CN4CCN(C(=O)COc5ccc(Cl)cc5)CC4)nc3s2)c1	none (no result: D3 antag)
O=C(O)/C=C/C(=O)O	none (no result: D1 antag, D1 PAM, D1 agonist)
CCC(C(N)=O)N1CCCC1=O (stereo not drawn)	none (no result: D1 antag, D3 antag, D1 PAM, D1 agonist)
CCc1cc(OC)c(C[C@@H](C)N)cc1OC	none (no result: D1 antag, D3 antag, D1 PAM, D1 agonist)
COC(=O)C1=C(c2cccc(OCc3ccccc3)c2)C[C@@H]2CC[C@H]1N2C(=O)NCc1ccccc1	none
Cc1cccc2nc(-c3ccccc3)c(-c3ccc(CN4CCC(n5c(=O)[nH]c6ccccc65)CC4)cc3)nc12	D3 antag inconclusive (no result: D1 antag, D1 PAM, D1 agonist)
Cc1ccccc1-c1nn2c(=O)cc(CN3CCN(C(=O)COc4ccccc4Cl)CC3)nc2s1	D1 antag -34.8 (no result: D3 antag)
CCc1c(C)nc(N)nc1N1N=C1SCC(=O)OC	none
O=C(C1CCCN(S(=O)(=O)c2cccc3nsnc23)C1)N1CCC2(CC1)OCCO2 (stereo not drawn)	D1 antag -35.6
CCCC(C)(COC(N)=O)COC(N)=O	none (no result: D1 antag, D3 antag, D1 PAM, D1 agonist)
Cc1c(CC(=O)N2C[C@H]3C[C@@H](C2)c2cccc(=O)n2C3)c(=O)oc2cc(O)c(Cl)cc12	D1 antag -46.6
COC(=O)C1=C(c2cccc(OCc3ccccc3)c2)C[C@@H]2CC[C@H]1N2C(=O)NCc1ccc(OC)cc1	D3 antag -67.7, D1 PAM 41.1
CCN(CC)c1ccc(CNCCc2ccccc2F)cc1	D1 agonist 45.5
Nc1ccccc1C(=O)OCC(=O)c1ccc2c(c1)OCCO2	D1 antag -33.0
CN(C)c1ccc(/C=C2/C(=O)NC(=O)N(CCc3ccc(F)cc3)C2=O)cc1	none
COC(=O)C1=C(c2cccc(OCc3ccccc3)c2)C[C@@H]2CC[C@H]1N2C(=O)NCc1cc(C)oc1C(F)(F)F	D1 antag -30.7
CCN(CC)CCO[C@H]1CC[C@@]2(C)C(=CC[C@@H]3[C@@H]2CC[C@]2(C)C(=O)CC[C@@H]32)C1	D3 ag 34.2 (no result: D1 antag, D3 antag, D1 PAM, D1 agonist)
CC(C)(C)c1ccc(O)c(N=Cc2c(O)ccc3ccccc23)c1	D1 agonist 257.9
CC(=O)Nc1ccccc1C(=O)OCC(=O)c1ccc2ccccc2c1	none
COCCN1C(=O)NC(=O)/C(=C\c2ccc(Br)cc2)C1=O	D1 antag -54.8
O=C(COc1ccccc1F)N1CCN(Cc2cc(=O)n3nc(-c4ccccc4Cl)sc3n2)CC1	none (no result: D3 antag)
CN1/C(=C\C=C\C2=[N+](C)c3ccc4ccccc4c3C2(C)C)C(C)(C)c2ccccc21	none (no result: D3 ag, D3 antag)
COc1ccccc1OP(=O)(Nc1ccc(Br)cc1)Oc1ccccc1OC	D1 antag -46.6
Cc1ccccc1Cn1cccc(C(=O)Nc2cc(Cl)ccc2C#N)c1=O	none (no result: D3 antag)
CCN1CCN(c2cn[nH]c(=O)c2Cl)CC1	D3 antag -74.9
CC12CC1(C)C(=O)N(c1cc(Cl)cc(Cl)c1)C2=O (stereo not drawn)	D3 antag -56.4 (no result: D1 antag, D1 PAM, D1 agonist)
COC(=O)[C@@H]1[C@H]2CC[C@@H](C[C@H]1OC(=O)c1ccccc1)N2C	none (no result: D1 antag, D3 antag, D1 PAM, D1 agonist)
CCNC(=O)NC(=O)C(C)OC(=O)c1c(C)nn(Cc2ccccc2Cl)c1Cl (stereo not drawn)	D1 antag -35.3
Cc1cccc(-c2nc(CN3C(=O)CN=C(c4ccccc4)c4ccccc43)c(C)o2)c1	none (no result: D3 antag)
COC(=O)C1=C(c2cccc(OCc3ccccc3)c2)C[C@@H]2CC[C@H]1N2C(=O)NCc1ccc(OC)c(OC)c1	none (no result: D1 antag)
CCc1cc(OC)c(C[C@H](C)N)cc1OC	none (no result: D1 antag, D3 antag, D1 PAM, D1 agonist)
COC(=O)CSC1=NN1c1cc(C)nc(N)n1	D1 antag -32.8

Screens deposited in PubChem by National Center for Advancing Translational Sciences (NCATS).
